# Reference: PubChem BioAssay
# Active and inactive are the calls of the source.
# How the values were obtained:
# Albumin (Bos taurus) = Albumin (Bos taurus) (UniProt P02769); assay: compounds binding labelled BSA control protein – biochemical, small-molecule microarray, Alexa647 label, 635/667 nm fluorescence, artefact control for SMM control protein annotation, profiling panel (AID 1118); conditions: BSA-A647 binding, fluorescence 635 nm, higher = more signal;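 further: score merges 667 nm emission intensity and signal-to-noise per printed compound spot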
# Albumin (Bos taurus), sequence (P02769 whole entry, looked up): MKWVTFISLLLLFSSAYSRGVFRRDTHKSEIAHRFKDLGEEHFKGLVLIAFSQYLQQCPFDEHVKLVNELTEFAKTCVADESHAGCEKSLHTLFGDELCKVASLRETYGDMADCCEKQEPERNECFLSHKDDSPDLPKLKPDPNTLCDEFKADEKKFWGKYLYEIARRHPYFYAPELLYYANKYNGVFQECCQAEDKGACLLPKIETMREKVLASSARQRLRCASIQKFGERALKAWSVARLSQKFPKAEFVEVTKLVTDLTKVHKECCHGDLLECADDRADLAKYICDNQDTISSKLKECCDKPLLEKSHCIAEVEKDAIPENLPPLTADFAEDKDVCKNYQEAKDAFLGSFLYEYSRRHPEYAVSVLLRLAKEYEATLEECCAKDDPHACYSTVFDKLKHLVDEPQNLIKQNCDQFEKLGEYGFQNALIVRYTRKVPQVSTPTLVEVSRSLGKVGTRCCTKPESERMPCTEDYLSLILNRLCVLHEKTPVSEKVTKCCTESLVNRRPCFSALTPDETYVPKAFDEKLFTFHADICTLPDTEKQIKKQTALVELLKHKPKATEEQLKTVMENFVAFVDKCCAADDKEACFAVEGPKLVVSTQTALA
# [1] = probe aXIP binding to arrayed compounds – biochemical, NeuroSMM set, 635/667 nm fluorescence, primary screen (AID 1119); conditions: small-molecule microarray, higher = more signal, called active from +8 up or from −8 down;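 further: probe is the protein aXip251-270 applied at 1 µg/mL to compound-printed slides; binding of probe to printed compounds measured as 667 nm fluorescence plus signal to noise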
# [2] = probe aNOTCH3 binding on compound microarray – biochemical, small-molecule microarray, 635/667 nm fluorescence, primary screen (AID 1120); conditions: higher = more signal;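 further: probe is a biotin-tagged antibody raised against NOTCH3 rather than NOTCH3 protein; score merges spot fluorescence near 667 nm with spot signal to noise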
# [3] = probe aNOTCH2 binding on compound microarray – biochemical, small-molecule microarray, 635/667 nm fluorescence, primary screen (AID 1121); conditions: higher = more signal;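 further: score merges feature fluorescence read at 667 nm with its signal to noise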
# [4] = molecular target: Carbonic anhydrase 2 (Homo sapiens) (UniProt P00918); assay: compounds binding carbonic anhydrase 2 – biochemical, small-molecule microarray, Alexa647-labelled CAII, profiling panel (AID 1122); conditions: CAII-A647 binding fluorescence, higher = more signal
# [5] = COS7 lysate on small-molecule microarray, probe aHis, 635 nm (AID 1123); conditions: COS7 cell lysate, fluorescence, higher = more signal;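 further: z-score combines 667nm fluorescence intensity with signal-to-noise per printed compound spot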
# [6] = probe aLAP1 signal on lysate-treated microarray – cell lysate, small-molecule microarray, COS7 lysate, primary screen (AID 1124); conditions: probe aLAP1, fluorescence, higher = more signal;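 further: lysate comes from COS7 cells expressing LAP1 and is applied at 0.3 µg/mL; score merges spot fluorescence near 667 nm with signal-to-noise over triplicate slides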
# Sam68 (KHDRBS1) = assay: compounds binding KHDRBS1 protein – biochemical, small-molecule microarray, 635 nm fluorescence, primary screen (AID 1125); conditions: higher = more signal;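 further: score merges 667 nm channel intensity with signal to noise over triplicate slides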
# [7] = tested on: Chordin-like protein 2 (CHRDL2); assay: compounds binding chordin-like 2 – biochemical, small-molecule microarray, 635 nm fluorescence, primary screen (AID 1126); conditions: fluorescence 635 nm, higher = more signal;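 further: printed compound slides probed with Chrdl2 protein at 4 µg/mL for 1 h at 4 C; score merges 667 nm emission intensity with signal to noise over three replicate slides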
# [8] = molecular target: Concanavalin-A (Canavalia ensiformis) (UniProt P02866); assay: compounds binding concanavalin A lectin – biochemical, small-molecule microarray, Alexa647 label, 635 nm, artefact control for SMM control protein annotation, primary screen (AID 1127); conditions: ConA-A647 binding fluorescence, higher = more signal;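 further: z combines 667 nm emission intensity with signal-to-noise across three replicate slides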
# Concanavalin-A (Canavalia ensiformis), sequence (P02866 whole entry, looked up): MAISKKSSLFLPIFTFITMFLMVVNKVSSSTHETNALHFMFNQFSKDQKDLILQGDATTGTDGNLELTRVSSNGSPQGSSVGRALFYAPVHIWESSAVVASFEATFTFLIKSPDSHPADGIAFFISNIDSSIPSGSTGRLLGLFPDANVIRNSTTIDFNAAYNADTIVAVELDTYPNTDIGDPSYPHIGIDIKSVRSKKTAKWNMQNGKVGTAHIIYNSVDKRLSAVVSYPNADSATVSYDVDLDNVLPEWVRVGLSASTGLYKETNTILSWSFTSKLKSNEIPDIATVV
Compound,composite z-score (Albumin (Bos taurus)),composite Z-score [1],composite z-score [2],composite z-score [3],composite z-score [4],composite z-score [5],composite z-score [6],composite z-score (Sam68 (KHDRBS1)),composite z-score [7],composite z-score [8]
C=CCNC(=O)[C@H]1[C@@H]2C(=O)O[C@@H](c3ccccc3)[C@@H](c3ccccc3)N2[C@@H](c2ccc(O)cc2)[C@]12C(=O)Nc1ccc(C#CC3=CCCCC3)cc12,0.135,-0.121 (inactive),-0.119,0.23,0.416,1.52,0.573,1.11,0.62,1.12
CC[C@H](C)C(=O)O[C@H]1CC[C@]2(C)C3=C(CCC2C1(C)C)[C@]1(C)CC[C@H]([C@H](C)CCCC(C)C)[C@@]1(C)CC3 (stereo not given in full),-0.0017,-0.014 (inactive),-0.0947,-0.146,-0.0247,0.627,-0.329,0.329,0.367,0.515
CC(=O)NCCCC[C@@H]1NC(=O)[C@H]2C[C@@H](C(=O)NCCCCCC[N+](C)(C)C)[C@@H](c3ccc(O)cc3)N2C1=O,0.596,0.285 (inactive),-0.0057,-0.0556,0.676,2.2,0.527,1.17,1.4,0.682
CCOC(=O)C[C@H]1[C@H](OC(=O)c2ccc(-c3ccccc3)cc2)[C@@H](NC(=O)CC(C)C)c2cc(OCCCO)ccc2N1C(=O)Cc1ccc(OC)cc1,0.593,-0.244 (inactive),0.0582,0.0426,-0.0667,0.179,0.39,0.309,-0.213,-0.286
COc1ccc([Si](C)(C)[C@H]2[C@H](CCn3cc([C@H](O)c4ccccc4)nn3)O[C@@]3(C(=O)N(c4ccccc4)c4ccccc43)[C@@H]2C)cc1,0.121,-0.112 (inactive),-0.0879,-0.156,-0.102,-0.337,-0.075,0.0941,-0.201,0.173
CN(C)CCCC[C@@H]1NC(=O)[C@@H]2C[C@H](C(=O)NCCCCCCNC(=O)CS)[C@H](c3cccc(OCCO)c3)N2C1=O,-0.361,0.303 (inactive),-0.213,-0.0649,0.48,0.95,0.312,0.555,0.402,0.658
COC(=O)[C@@]1(CCS(=O)(=O)c2ccccc2)N=C(c2ccc(OCCCO)cc2)O[C@H]1c1ccccc1N=[N+]=[N-],0.827,-0.0127 (inactive),0.0237,0.0196,0.356,2.92,0.406,1.3,0.889,1.11
COCCOC(=O)N1C(=O)[C@@]2(c3cc(C#CCCO)ccc31)[C@H](C(=O)N1CCN(c3ncccn3)CC1)[C@H]1C(=O)O[C@H](c3ccccc3)[C@H](c3ccccc3)N1[C@@H]2c1ccc(O)cc1,0.506,0.168 (inactive),-0.236,-0.245,0.244,1.4,0.298,1.29,0.182,0.983
C=CCC(OC(C)=O)[C@@H]1[C@@H](N(Cc2ccc(-c3cccc(C(F)(F)F)c3)o2)C(=O)c2cccc3ccccc23)c2cc(OCCCO)ccc2N1C(=O)c1ccc2ccccc2c1 (stereo not given in full),-0.119,0.115 (inactive),0.147,-0.12,0.0138,0.289,-0.278,-0.351,0.31,-0.0957
CN(C)CCCC[C@@H]1NC(=O)[C@H]2C[C@@H](C(=O)O)[C@@H](c3cccc(OCCO)c3)N2C1=O,-0.468,0.666 (inactive),0.601,0.124,0.816,0.699,0.0206,0.524,0.941,0.931
CCCCN1CC=CC23O[C@@H]4C=CCOC(=O)[C@@H]4[C@H]2C(=O)N(CCO)[C@@H]3C1=O (stereo not given in full),-0.852,-0.483 (inactive),0.177,-0.185,0.85,-0.291,-0.217,-0.779,-1.68,-1.09
COc1cccc(C[C@H]2C[C@@H](CO[Si](C(C)C)(C(C)C)C(C)C)N3C(=O)[C@@]4(C(C)=O)O[C@@]23[C@@H]2C(=O)N(C)C(=O)[C@@H]24)c1,0.166,0.544 (inactive),-0.231,-0.118,0.0137,0.332,-0.316,0.984,0.908,0.117
C=C(COC)/C(=C/C[C@@H](OC(C)=O)c1ccccc1OCCO)c1cc(C(=O)OC)ccc1OC,0.27,1.02 (inactive),0.213,-0.122,0.388,0.283,0.0845,0.844,-0.183,0.369
CO[C@H]1O[C@H](CO)[C@@H](OC(=O)Nc2ccc3c(c2)OCO3)[C@@H]2OC(=O)[C@@H](Cc3ccccc3)C/C=C/C[C@H](Cc3ccccc3)C(=O)O[C@@H]12,-0.052,0.883 (inactive),0.274,0.0318,0.552,0.859,0.48,0.943,0.455,0.921
C=CC(CO)NC(=O)OCC1c2ccccc2-c2ccccc21 (stereo not given),-0.335,0.314 (inactive),0.0242,-0.108,-0.192,0.121,-0.0184,0.0668,0.566,0.47
CN(C)CCCCNC(=O)[C@H]1C[C@H]2C(=O)NCC(=O)N2[C@H]1c1cccc(OCCO)c1,-0.539,0.0388 (inactive),-0.179,-0.146,0.655,0.0949,-0.235,-0.705,0.281,-0.408

Compound,composite z-score (Albumin (Bos taurus)),composite Z-score [1],composite z-score [2],composite z-score [3],composite z-score [4],composite z-score [5],composite z-score [6],composite z-score (Sam68 (KHDRBS1)),composite z-score [7],composite z-score [8]
COC(=O)[C@@]1(Cc2ccccc2)[C@@H]2[C@@H](CC(=O)[C@H]2CC(=O)C(=O)N(C)C)CN1C(=O)c1ccccc1,0.579,-0.077 (inactive),-0.0288,-0.0928,0.838,2.87,0.712,-0.125,-0.641,0.596
CC1(C)OC[C@@]23C=C(Br)[C@@H](C[C@H]12)[C@@]1(CO1)C3=O,-0.172,0.0315 (inactive),0.0824,-0.189,-0.0169,-0.0842,-0.0515,0.107,0.467,0.262
COCCOC(=O)N1C(=O)[C@@]2(c3ccccc31)[C@H](C(=O)N1CCCCCCC1)[C@H]1C(=O)O[C@H](c3ccccc3)[C@H](c3ccccc3)N1[C@@H]2c1ccc(O)cc1,0.816,4.39 (inactive),2,0.95,0.608,3.97,2.11,1.3,1.41,1.03
COc1ccc(NC(=O)O[C@H]2[C@H](OC(=O)Nc3ccc4c(c3)OCO4)[C@H](OC(=O)Nc3ccc4c(c3)OCO4)[C@@H](OC)O[C@@H]2CO)cc1,-0.0357,-0.102 (inactive),0.037,-0.117,0.609,1.36,1.16,1.26,0.0872,1.02
COCCOC(=O)N1C(=O)[C@@]2(c3cc(C#CC4(O)CCCCCC4)ccc31)[C@H](c1ccccc1OCCO)N1[C@H](c3ccccc3)[C@H](c3ccccc3)OC(=O)[C@H]1[C@@H]2C(=O)N1CCCCCCC1,0.187,0.961 (inactive),1.07,0.513,0.497,2.16,0.364,1.29,0.905,0.992
CC1CC/C=C\[C@H]2OC34C=CCN(c5ccc(Cl)cc5)C(=O)[C@H]3N(CCCO)C(=O)[C@]4(C)C2C(=O)O1 (stereo not given in full),0.784,0.182 (inactive),-0.235,-0.18,0.931,-0.42,0.569,-0.38,-1.39,-0.749
CCOC(=O)C1=CC[C@@H](c2ccccc2)N(S(=O)(=O)c2ccc(C)cc2)[C@H]1C#N,0.721,0.718 (inactive),0.213,0.0362,0.76,1.67,0.254,1.2,-0.232,1.15
C=CCNC(=O)[C@@H]1[C@H]2C(=O)O[C@H](c3ccccc3)[C@H](c3ccccc3)N2[C@H](c2ccccc2OCCO)[C@@]12C(=O)N(C(=O)OCCOC)c1ccc(C#CCCO)cc12,0.538,-0.0086 (inactive),0.0807,-0.112,0.64,0.797,0.77,1.29,0.0117,0.953
COCCOC(=O)N1C(=O)[C@@]2(c3cc(C#CCCO)ccc31)[C@H](c1ccccc1OCCO)N1[C@H](c3ccccc3)[C@H](c3ccccc3)OC(=O)[C@H]1[C@@H]2C(=O)N1CCc2cc(OC)c(OC)cc2C1,0.329,0.339 (inactive),0.0562,-0.101,0.4,1.85,1.02,1.31,0.469,1.09
[N-]=[N+]=NCc1ccccc1C[C@@]1(C(=O)O)N=C(c2ccc(OCCCO)cc2)O[C@@H]1c1ccccc1CN=[N+]=[N-],0.516,0.259 (inactive),0.244,-0.0716,0.573,0.0091,0.0036,1.31,-0.0541,1.11
C=C(CC1([C@@H](NP(=O)(c2ccccc2)c2ccccc2)[C@H]2C[C@@H]2CCN(C(=O)OCC)S(=O)(=O)c2ccc(C)cc2)CC1)c1ccccc1,0.963,0.39 (inactive),0.6,0.354,0.355,2.65,0.319,0.981,-0.845,0.74
CN1C=C(C(=O)OCCS(C)(=O)=O)C(C(=O)OCCS(C)(=O)=O)=CC(CCCO)=CC1c1ccc(CN2CCCC2)cc1 (stereo not given),0.676,0.48 (inactive),0.405,-0.146,0.746,1.87,-0.197,1.3,0.369,0.907
COc1ccc([Si](C)(C)[C@H]2[C@H](CCO)O[C@@]3(C(=O)N(Cc4ccccc4)c4ccc(N(C=O)c5ccccc5)cc43)[C@@H]2C)cc1,0.717,-0.328 (inactive),0.0576,-0.0984,0.189,0.929,0.0964,0.936,-0.0384,1.02
C[N+](C)(C)CCCCCCNC(=O)[C@@H]1C[C@@H]2C(=O)N[C@@H](Cc3ccccc3)C(=O)N2[C@@H]1c1ccc(O)cc1,0.454,0.609 (inactive),0.325,-0.126,0.524,0.955,0.385,1.29,1.39,1.12
CC(C)C[C@@H]1NC(=O)C([C@@H](C)OCc2ccccc2)NC(=O)[C@@]23C(=O)N[C@@H](Cc4ccccc4)C2[C@H](C)[C@@]2(C)O[C@H]2C3/C=C/CC/C=C/CNC1=O (stereo not given in full),0.438,-0.0807 (inactive),-0.0647,-0.128,0.469,0.73,0.184,1.34,0.554,0.329
C=C(COC)/C(=C/C[C@H](OC(=O)c1ccncc1)c1cccc(OCCO)c1)c1cnc2ccccc2c1,0.671,1.56 (inactive),0.279,-0.0681,0.855,1.21,0.444,1.3,1.23,1.09
